From PubChem
Compounds with a hit are over-represented: about 2.6% of the library has one in this group of screens.
PfM18AAP inh-1 – PfM18AAP enzyme inhibition; 1.2% of 290,000 active; recombinant PfM18AAP, H-Glu-NHMec fluorogenic cleavage; inhibition, % at 7.35 µM;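 active = inhibition above the campaign mean inhibition over all tested compounds plus 3 SD, cut at about 28% in these data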;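 also: 0% = plate median of test compound wells and 100% = 2 mM ZnCl2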
Rce1 inh – yeast Ras-converting enzyme inhibition; yeast membranes, quenched prenylated peptide cleavage fluorescence; calls only; 0.27% of 290,000 active;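 active = fall in fluorescence gain of 50% or more versus controls, with final raw signal at or below 3038400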;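 also: plate controls were neutral control wells for no effect and wells lacking membranes for full effect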
Target sequence (Q03530 whole entry, looked up): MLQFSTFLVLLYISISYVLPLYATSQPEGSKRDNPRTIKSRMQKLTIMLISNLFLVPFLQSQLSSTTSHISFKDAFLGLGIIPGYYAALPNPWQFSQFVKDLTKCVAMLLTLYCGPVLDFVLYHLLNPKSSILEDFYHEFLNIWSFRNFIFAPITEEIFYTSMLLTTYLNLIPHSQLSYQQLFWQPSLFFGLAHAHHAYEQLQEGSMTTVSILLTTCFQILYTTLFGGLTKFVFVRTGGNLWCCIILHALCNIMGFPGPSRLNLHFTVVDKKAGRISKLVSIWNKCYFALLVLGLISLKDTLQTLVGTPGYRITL
ABHD5-PLIN5 inh – inhibitors of human ABHD5-perilipin-5 interaction. AID 602281. inhibition, % at 4 µM. Split G. princeps luciferase complementation, luminescence, 4 h. Q00G26+Q8WTS1. 0.78% of 360,000 active;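 active = inhibition above the mean inhibition across every tested compound plus 3 SD, cut at about 22% in these data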;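 also: 0% = DMSO only wells and the 100% control is not disclosed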
Platelet DG rel – modulates dense granule release in human platelets. inhibition, %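 (compounds screened at 7.5 µM in platelet-rich plasma)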. AID 1663. human platelet-rich plasma, SFLLRN dense granule ATP release, luminescence. 0.22% of 300,000 active;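 active = mean replicate score, as percent of positive control, at or above 50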
Granule exo inh – lytic granule exocytosis inhibition; 0.66% of 360,000 active; TALL-104 LAMP-1 surface exposure, flow cytometry; cells stimulated with thapsigargin and PMA; AID 651702; inhibition, % at 10 µM;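 active = inhibition above about 55%, limit read from the data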
PfM18AAP inh-2 – PfM18AAP inhibition, confirmation; 28% of 2,400 active; inhibition, % at 7.35 µM; shares compounds with PfM18AAP inh-1; recombinant PfM18AAP, H-Glu-NHMec fluorogenic cleavage;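 active = mean inhibition over replicate wells above the hit cutoff set for the earlier primary screen, cut at about 29% in these data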;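 also: 0% = median of test compound wells and 100% = 2 mM ZnCl2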
CTSL1 counter – Cathepsin L (human) inhibition, confirmation. shares compounds with PfM18AAP inh-1. purified cathepsin L1, Z-Leu-Arg-MCA fluorescence. inhibition, % at 5.96 µM. 2,400 tested, under 10 active. AID 2178;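 active = average inhibition across replicates above the hit cutoff set in the earlier primary screen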;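 also: 0% = median of test compound wells and 100% = Z-Phe-Ala-diazomethylketone 1 µM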
Target sequence (P07711 whole entry, looked up): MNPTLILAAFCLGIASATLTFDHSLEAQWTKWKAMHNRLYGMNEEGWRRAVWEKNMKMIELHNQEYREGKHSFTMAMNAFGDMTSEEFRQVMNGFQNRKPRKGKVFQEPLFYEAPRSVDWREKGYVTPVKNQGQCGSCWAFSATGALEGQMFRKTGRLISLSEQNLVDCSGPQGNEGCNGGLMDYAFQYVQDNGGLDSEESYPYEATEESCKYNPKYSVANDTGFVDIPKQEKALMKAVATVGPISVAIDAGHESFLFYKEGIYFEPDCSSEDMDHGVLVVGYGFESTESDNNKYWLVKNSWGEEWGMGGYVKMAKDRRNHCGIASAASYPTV
Active calls of the source: *; i = inactive; . = not tested or not shown.

SMILES	PfM18AAP inh-1	Rce1 inh	ABHD5-PLIN5 inh	Platelet DG rel	Granule exo inh	PfM18AAP inh-2	CTSL1 counter
CCCc1nc2ccc(C(=O)OC)cn2c1Cc1ccccc1C(F)(F)F	.	.	9.5	.	-2.7	.	.
CCOC(=O)NC1(Nc2ccc(C)cc2)Oc2ccccc2O1	57.9*	i	-2.8	0.3	-0.8	59.7*	-2.6
O=C(/C=C/c1cccs1)N1CCN(c2ccc(O)cc2)CC1	44.6*	i	-4.4	8.4	-0.1	-10.2	4.9
COc1ccc(NS(=O)(=O)c2cccc(C(=O)NCCCN3CCCC3=O)c2)cc1	.	i	-1.9	1.6	0.9	.	.
COC(=O)/C=C1\SC(=Nc2ccc(Cl)c(Cl)c2)NC1=O	-4.5	i	5.4	0.3	4.4	.	.
COc1cccc(CNS(=O)(=O)c2ccc(S(=O)(=O)N3CCCC3)cc2)c1	5.0	i	-2.4	1.9	1.0	.	.
CCC(C)c1ccc(O)c(N)c1 (stereo not given)	63.7*	i	5.0	-2.3	2.8	69.5*	3.3
Oc1ccc(C2=Nn3c(nnc3-c3ccco3)SC2)cc1O	74.6*	i	-1.9	-2.0	-2.8	59.5*	-1.4
CN1CCN(c2ccc(S(=O)(=O)N3CCCCC3)cc2NC(=O)/C=C/c2ccc(OC(F)F)cc2)CC1	.	i	12.0	5.9	28.1	.	.
OC1COC(OCC2OC(OCc3ccccc3)C(O)C(O)C2O)C(O)C1O (stereo not given)	34.8*	i	-5.6	0.1	-7.0	-3.1	-9.2
O=S(=O)(c1ccccc1)N1CCN(S(=O)(=O)c2ccccc2)C1	5.0	i	-2.7	5.0	-1.1	.	.
COc1ccccc1NC(=O)COc1ccc(C(=O)NCC2CCCO2)cc1OC (stereo not given)	.	.	-0.9	.	12.6	.	.
CCS(=O)(=O)c1ccc2c(c1)N(S(C)(=O)=O)CC(C(=O)NCc1ccccc1OC)O2 (stereo not given)	1.9	.	3.6	-0.7	2.8	.	.
CCOc1ccc(C2C(C(=O)Nc3ccccc3)=C(C)N=c3s/c(=C/c4cccc(OCC(=O)O)c4)c(=O)n32)cc1 (stereo not given)	17.7	i	18.9	-1.3	-3.8	.	.
Oc1ccc(/C=N/Nc2nccnc2Cl)c(O)c1	35.3*	i	13.1	135.3*	0.3	-6.9	3.0
O=C(CSc1nnc(-c2ccccc2)o1)Nn1cnnc1	72.1*	i	-0.2	1.3	2.7	72.6*	1.0
O=C(OCC1CCCN2CCCCC12)c1ccc2c(c1)OCO2 (stereo not given)	35.3*	i	7.4	-1.2	-4.8	10.3	-8.1
O=C(CCCn1ncn2c(cc3occc32)c1=O)NCc1ccccc1F	-3.9	i	-0.1	-7.1	-0.2	.	.
Cc1c2cc(O)c(=O)cc-2oc2cc(O)c(O)cc12	29.3*	i	-4.6	5.8	-0.9	42.0*	-0.9
S=C(Nc1ccc(Cl)cc1)c1nc2ccccc2s1	-3.1	i	-2.2	1.2	-3.9	.	.
COC(=O)c1ccc(CNC(=O)COC(=O)/C=C/c2ccc(O)c(OC)c2)cc1	.	.	4.7	.	-1.9	.	.
COc1cc(C(=S)N2CCOCC2)cc(OC)c1OC(=O)Cc1ccc(F)cc1	35.8*	i	-4.2	-2.4	9.7	-8.1	0.5
COc1cc(OC)c(C=CC(=O)c2ccccc2O)c(OC)c1	.	.	-6.6	.	5.9	.	.
O=C(N/N=C/c1ccc(O)c(O)c1)c1cc(-c2ccccc2)nc2ccccc12	61.3*	i	10.7	-3.0	-0.3	47.9*	-5.0
N#Cc1c(-c2ccccc2)cc(-c2ccccc2)nc1SCC(=O)NCC(=O)O	38.2*	i	3.1	21.6	-1.5	-10.6	2.7
SMILES	PfM18AAP inh-1	Rce1 inh	ABHD5-PLIN5 inh	Platelet DG rel	Granule exo inh	PfM18AAP inh-2	CTSL1 counter
Cc1noc(C)c1C(=O)NNc1cc(Cl)ccc1Cl	36.1*	i	-2.6	0.1	-1.8	8.7	-2.8
COc1ccc(OC)c2c1C(=O)c1ccccc1C2=O	13.5	i	.	-4.1	.	.	.
O/N=C/c1cc(Cl)ccc1OCc1ccccc1Cl	-6.5	i	-11.2	3.1	-1.0	.	.
Cc1ccc2oc(=O)c(/C=C(\O)c3ccco3)nc2c1	50.3*	i	-5.0	-39.8	31.6	21.2	3.5
CCN(CC)c1ccc2c(c1)CCCN2	32.2*	i	.	-7.4	.	-8.3	-3.9
COc1ccc(-n2c(-c3ccc(Cl)cc3Cl)n[nH]c2=S)c(OC)c1	-2.4	i	-3.5	0.3	4.1	.	.
CCOC(=O)CCc1c(C)n(CC)c2cc(-c3ccccc3OC)nn2c1=O	-0.7	i	10.6	8.5	-0.5	.	.
CCOC(=O)C(Cc1ccccc1)C1(C)Oc2ccccc2O1 (stereo not given)	.	.	-6.6	.	-9.2	.	.
CC1=CC(C)(C)N(C(=O)CSc2ncn[nH]2)c2ccc(C)cc21	56.4*	i	2.2	-4.6	0.5	-30.8	3.6
COc1ccc(OCc2nnc(NC(=O)Nc3ccc(F)cc3)s2)cc1	-2.0	i	-5.0	-5.3	-1.6	.	.
Cc1nn(CC(=O)NC(=O)c2ccccc2)c(C)c1[N+](=O)[O-]	.	.	0.5	.	0.5	.	.
CC(=O)Nc1nnc(CCN2CCCCC2)s1	-0.4	i	9.1	-6.2	-1.8	.	.
CCCC[C@@H]1Cc2[nH][nH]c(=O)c2[C@H](c2ccc3ccccc3c2)O1	.	.	16.6	.	-5.7	.	.
Cc1cc(SCC(=O)N/N=C/c2ccc(O)c(O)c2)nc2ccccc12	56.0*	i	-7.2	12.9	18.0	43.4*	2.3
O=c1[nH]c(=S)[nH]c2c1CN(Cc1ccc(F)cc1)CC2	36.9*	i	-7.8	2.3	-1.2	8.7	4.9
COc1ccc(C=CC(=O)C=CC=Cc2ccccc2)cc1	.	.	5.9	.	31.5	.	.
NNc1nc(-c2ccccc2)c2cc(Br)ccc2n1	34.9*	i	3.8	18.8	-21.9	-5.7	5.2
CCC(=O)Nc1ccc(Cl)c(NC(=S)NC(=O)COc2ccccc2)c1	-0.9	i	-0.3	-1.8	-4.9	.	.
O=C(C[n+]1cccc(CNC(=O)c2ccc(OC(F)F)cc2)c1)Nc1ccc(F)cc1	-4.7	i	10.9	-6.5	0.1	.	.
Cc1ccccc1C(=O)Nn1cnnc1	33.0*	i	2.5	2.0	5.3	23.6	-4.1
Cc1cc(C)c2nc(-c3ccccn3)cc(C(=O)Nn3cnnc3)c2c1	44.1*	i	2.4	0.9	6.0	29.4*	-4.4
COc1cc(OC)c(-c2c3cc(O)c(=O)cc-3oc3cc(O)c(O)cc23)cc1OC	44.2*	.	-9.0	.	1.1	26.5	-0.6
CCOC(=O)NC1(NC(C)C)Oc2ccccc2O1	80.2*	i	-1.0	3.0	3.6	-1.9	-4.7
CC1CCC2C(=O)N(c3cccc(OS(=O)(=O)c4ccccc4)c3)C(=O)C2C1 (stereo not given)	1.4	i	-9.2	-1.3	1.0	.	.
C=CCc1c(C)nc(-c2ccccc2)nc1N/N=C(\C)c1ccc(N)cc1	52.1*	i	3.5	2.6	-1.3	14.3	-2.7
COC(=O)c1cccc(NC(=O)c2cc(OC)c(OC)c(OC)c2Br)c1	-2.8	i	-2.3	-1.7	-1.9	.	.
COC(=O)C1=CN(c2cc(C)cc(C)c2)C=C(C(=O)OC)C1c1ccc(OC)c(O)c1	3.2	i	-5.7	-3.8	15.9	.	.
O=C(Nn1cnnc1)c1ccccc1Cl	55.4*	i	-0.4	3.7	1.0	40.0*	-0.8
